The values that follow come from PubChem BioAssay AID2035 (National Center for Advancing Translational Sciences (NCATS), 2009).

The other results are listed elsewhere or left out. Where a call stands in place of a potency, no number is given. Active and inactive are the calls of the source. Calls come from the whole dose curve; as a rule, active = well fitted inhibition curve with a large enough effect; inconclusive = small, poorly fitted or top-dose-only effect; inactive = flat fitted curve, though single readings scatter.

The nature of the experiment: Confirmatory Assay for Inhibitors of Human Galactokinase (GALK): Phenol-HRP redox assay counterscreen. The conditions noted are these: Phenol red-HRP H2O2 redox cycling, absorbance 600 nm; series mostly up to 115 µM. An excerpt: NIH Molecular Libraries Probe Production Centers Network [MLPCN] NIH Chemical Genomics Center [NCGC] MLPCN Grant: R03 MH085689-01 Assay Submitter (PI): Kent Lai (University of Utah School of Medicine, 50 N Mario Capecchi Drive, Salt Lake City, UT 84132) NCGC Assay Overview: One mM dithiothreitol (DTT) was used as a reducing agent to maintain the galactokinase (GALK) enzyme in its active form in the GALK qHTS screen (AID: 1868). However, it has been shown that in the presence of DTT a number of compounds also undergo redox recyling, generating a significant amount of H2O2 that can oxidize crucial cysteine residues in the enzyme, leading to and a false-positive result. To evaluate and flag redox recycling compounds for compounds re-acquired from the qHTS screen, an endpoint colorimetric assay developed by Johnston et al. was adopted and optimized for a 1536-well plate format. In brief, the assay detects the presence of H2O2 by following the change in absorbance at 600 nm due to oxidation of phenol red (Sigma, cat# 114537) catalyzed by horseradish peroxidase (HRP; Invitrogen). A stop reagent, 1N NaOH was added prior to reading the absorbance. DMSO and different concentrations of hydrogen peroxide (Sigma, cat# 216763) in the GALK buffer were used as negative and positive controls respectively.
NCGC Assay Protocol Summary: Two uL/well of GALK buffer (20mM HEPES pH8.0, 5 mM MgCl2, 60 mM NaCl, 1 mM DTT, 0.01% BSA final concentration) was dispensed into a 1536-well assay plates (Greiner, black clear bottom plates) with Aurora Discovery BioRAPTR Flying Reagent Dispenser (FRD; Beckton-Dickenson). Compound and control solutions (23 nL each) were transferred to the assay plate in their respective wells using Kalypsys pin tool equipped with a 1536-pin tool head and incubated at room temperature for 30 min. Presence of H2O2 produced by redox cycling compounds was detected by adding 2 uL/well phenol red - HRP detection reagent ([…] phenol red in 1x Hanks Balanced Salt Solution, 25 U/mL HRP final concentrations). After 15 min of room temperature incubation, the reaction was stopped by adding 2 uL/well 1N NaOH and incubated for an additional 1 hr at room temperature. The absorbance at 600 nm was measured using the ViewLux plate reader (Perkin Elmer, Waltham, MA) with 6000 light energy, 2 sec exposure, and 2x binning instrument settings.
On the technique in general: A counterscreen serves to expose hits that act by an unwanted route or on another target.
Regarding `CCS(=O)(=O)C1=NSC2=NC(=O)/C(=C\c3ccc(OS(=O)(=O)c4ccccc4)cc3)C(=N)N21`, the Potency result is “inactive”. As to `N#Cc1c(N2CCCCC2)nc(N)c2c(N)nc(SCC(=O)O)cc12`, the Potency was 18.8 µM (active). Next, `Oc1c(Cl)cc(Cl)c(Cl)c1Cc1c(O)c(Cl)cc(Cl)c1Cl`: “inactive”; `N#C/C(=C(/O)Cc1cccc2ccccc12)c1nc2ccccc2s1`: “inactive”. With `CCOC(=O)c1c(C)[nH]c2c1-c1ccccc1C(=O)C2=O` the figure was 1.19 µM (active); with `COc1cccc2cc(-c3cc(=O)oc4cc(C)c(O)cc34)oc12`, “inactive”. With `O=C(Nc1nnc(S(=O)(=O)N2CCOCC2)s1)c1cccc(Br)c1` the entry was “inactive”.
